Test results taken from PubChem BioAssay AID1159580 (chemical genetic matrix, 2015).
In all, about 5,500 compounds went through this assay and about 2,000 (36%) were called active. Inconclusive results (about 18%) are left out. Cut-off read from the data, not from the text of the source: active = normalized growth mostly below about 0.91 (no sharp cut-off); inconclusive = no clear call, values can overlap the other calls; inactive = mostly above about 0.92. The list shows a part of the results.

Assay: chemical genetic growth profiling, strain panel (AID 1159580);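 note: tested at 20 µM; growth read once vehicle control cultures reached saturation at 30 °C; 1 = growth at the plate median or of vehicle wells; lower values mean less growth of the strain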
Conditions: growth OD

Measured: normalized growth

CC1(C)S[C@@H]2[C@H](NC(=O)COc3ccccc3)C(=O)N2[C@H]1C(=O)O
inactive: S. cerevisiae deletion strains, locus YJR075W, strain HOC1, hits give low values 1 | S. cerevisiae deletion strains, locus YKL009W, strain mrt4, hits give low values 1.03 | S. cerevisiae deletion strains, locus YKL068W, hits give low values 1.02 | S. cerevisiae deletion strains, locus YKL085W, strain MDH1 (second series), hits give low values 1.01 | S. cerevisiae deletion strains, locus YKL085W, strain MDH1, hits give low values 1.01 | S. cerevisiae deletion strains, locus YKL160W, strain elf1, hits give low values 0.977 | S. cerevisiae deletion strains, locus YKL190W, strain CNB1, hits give low values 0.992 | S. cerevisiae deletion strains, locus YKR001C, strain vps1, hits give low values 1.03 | S. cerevisiae deletion strains, locus YKR026C, strain gcn3, hits give low values 0.983 | S. cerevisiae deletion strains, locus YKR091W, strain srl3, hits give low values 0.991 | S. cerevisiae deletion strains, locus YLL001W, strain dnm1, hits give low values 0.935 | S. cerevisiae deletion strains, locus YLL026W, hits give low values 0.983 | S. cerevisiae deletion strains, locus YLL041C, strain sdh2, hits give low values 0.999 | S. cerevisiae deletion strains, locus YLR027C, strain aat2, hits give low values 0.973 | S. cerevisiae deletion strains, locus YLR039C, strain RIC1, hits give low values 1.04 | S. cerevisiae deletion strains, locus YLR058C, strain SHM2, hits give low values 1 | S. cerevisiae deletion strains, locus YLR102C, strain apc9, hits give low values 1.02 | S. cerevisiae deletion strains, locus YLR113W, strain HOG1, hits give low values 0.994 | S. cerevisiae deletion strains, locus YLR221C, strain rsa3, hits give low values 1.01 | S. cerevisiae deletion strains, locus YLR258W, strain gsy2, hits give low values 0.999 | S. cerevisiae deletion strains, locus YLR262C, strain YPT6 (second series), hits give low values 0.968 | S. cerevisiae deletion strains, locus YLR262C, strain YPT6, hits give low values 1.04 | S. cerevisiae deletion strains, locus YLR268W, strain sec22, hits give low values 1.03 | S. cerevisiae deletion strains, locus YLR320W, strain mms22, hits give low values 0.99 | S. cerevisiae deletion strains, locus YLR330W, strain CHS5, hits give low values 1 | S. cerevisiae deletion strains, locus YLR342W, strain FKS1 (second series), hits give low values 0.976 | S. cerevisiae deletion strains, locus YLR342W, strain FKS1, hits give low values 0.975 | S. cerevisiae deletion strains, locus YLR357W, strain rsc2, hits give low values 0.992 | S. cerevisiae deletion strains, locus YLR370C, strain arc18, hits give low values 1 | S. cerevisiae deletion strains, locus YLR371W, strain rom2, hits give low values 1.02 | S. cerevisiae deletion strains, locus YLR384C, strain iki3, hits give low values 0.98 | S. cerevisiae deletion strains, locus YLR418C, strain cdc73, hits give low values 1.06 | S. cerevisiae deletion strains, locus YML016C, strain PPZ1, hits give low values 1.01 | S. cerevisiae deletion strains, locus YML032C, strain rad52, hits give low values 1.04 | S. cerevisiae deletion strains, locus YML120C, strain ndi1, hits give low values 0.995 | S. cerevisiae deletion strains, locus YML124C, strain tub3, hits give low values 1.03 | S. cerevisiae deletion strains, locus YMR058W, strain fet3, hits give low values 0.988 | S. cerevisiae deletion strains, locus YMR078C, strain ctf18, hits give low values 1.02 | S. cerevisiae deletion strains, locus YMR125W, strain sto1, hits give low values 1.01 | S. cerevisiae deletion strains, locus YMR129W, hits give low values 0.998 | S. cerevisiae deletion strains, locus YMR205C, strain PFK2, hits give low values 0.994 | S. cerevisiae deletion strains, locus YMR223W, strain ubp8, hits give low values 1.02 | S. cerevisiae deletion strains, locus YMR231W, strain pep5, hits give low values 1.01 | S. cerevisiae deletion strains, locus YMR263W, strain SAP30, hits give low values 1 | S. cerevisiae deletion strains, locus YMR307W, strain GAS1, hits give low values 0.989 | S. cerevisiae deletion strains, locus YNL067W, strain RPL9B, hits give low values 1.01 | S. cerevisiae deletion strains, locus YNL071W, strain lat1, hits give low values 1 | S. cerevisiae deletion strains, locus YNL128W, strain TEP1, hits give low values 1.01 | S. cerevisiae deletion strains, locus YNL153C, strain GIM3, hits give low values 1 | S. cerevisiae deletion strains, locus YNL183C, strain NPR1, hits give low values 0.937 | S. cerevisiae deletion strains, locus YNL209W, strain ssb2, hits give low values 1 | S. cerevisiae deletion strains, locus YNL233W, strain BNI4, hits give low values 1.01 | S. cerevisiae deletion strains, locus YNL248C, strain rpa49, hits give low values 1.03 | S. cerevisiae deletion strains, locus YNL250W, strain rad50, hits give low values 1.03 | S. cerevisiae deletion strains, locus YNL271C, strain bni1, hits give low values 1.02 | S. cerevisiae deletion strains, locus YNL298W, strain CLA4, hits give low values 1.04 | S. cerevisiae deletion strains, locus YNL307C, strain MCK1, hits give low values 1.03 | S. cerevisiae deletion strains, locus YNL322C, strain KRE1 (second series), hits give low values 0.997 | S. cerevisiae deletion strains, locus YNL322C, strain KRE1, hits give low values 1 | S. cerevisiae deletion strains, locus YNR049C, strain mso1, hits give low values 0.994 | S. cerevisiae deletion strains, locus YNR052C, strain pop2, hits give low values 1.01 | S. cerevisiae deletion strains, locus YOL006C, strain TOP1, hits give low values 1.05 | S. cerevisiae deletion strains, locus YOL012C, strain htz1 1.38 | S. cerevisiae deletion strains, locus YOL147C, strain pex11, hits give low values 1.02 | S. cerevisiae deletion strains, locus YOR001W, strain rrp6, hits give low values 0.983 | S. cerevisiae deletion strains, locus YOR061W, strain CKA2, hits give low values 1.02 | S. cerevisiae deletion strains, locus YOR069W, strain VPS5, hits give low values 1 | S. cerevisiae deletion strains, locus YOR070C, strain gyp1, hits give low values 1 | S. cerevisiae deletion strains, locus YOR080W, strain dia2, hits give low values 0.986 | S. cerevisiae deletion strains, locus YOR083W, strain WHI5, hits give low values 0.954 | S. cerevisiae deletion strains, locus YOR106W, strain vam3, hits give low values 0.963 | S. cerevisiae deletion strains, locus YOR136W, strain idh2, hits give low values 1.03 | S. cerevisiae deletion strains, locus YOR144C, strain elg1, hits give low values 1.02 | S. cerevisiae deletion strains, locus YOR184W, strain ser1, hits give low values 1.04 | S. cerevisiae deletion strains, locus YOR231W, strain MKK1, hits give low values 1.02 | S. cerevisiae deletion strains, locus YOR265W, strain rbl2, hits give low values 1 | S. cerevisiae deletion strains, locus YOR270C, strain vph1, hits give low values 1.01 | S. cerevisiae deletion strains, locus YOR290C, strain snf2, hits give low values 1.01 | S. cerevisiae deletion strains, locus YOR316C, strain cot1, hits give low values 1.02 | S. cerevisiae deletion strains, locus YPL051W, strain arl3, hits give low values 0.982 | S. cerevisiae deletion strains, locus YPL055C, strain LGE1, hits give low values 1.01 | S. cerevisiae deletion strains, locus YPL078C, strain atp4, hits give low values 0.955 | S. cerevisiae deletion strains, locus YPL106C, strain sse1, hits give low values 0.998 | S. cerevisiae deletion strains, locus YPL240C, strain hsp82, hits give low values 1 | S. cerevisiae deletion strains, locus YPL241C, strain CIN2, hits give low values 1 | S. cerevisiae deletion strains, locus YPL256C, strain CLN2, hits give low values 0.968 | S. cerevisiae deletion strains, locus YPR119W, strain clb2, hits give low values 1.02 | S. cerevisiae deletion strains, locus YPR141C, strain kar3, hits give low values 1.03 | S. cerevisiae deletion strains, locus YPR163C, strain tif3, hits give low values 1.04 | S. cerevisiae deletion strains, locus YPR167C, strain met16, hits give low values 1.02 | S. cerevisiae deletion strains, strain wtn01, hits give low values 1.02 | S. cerevisiae strains, strain wild type, hits give low values 1.01
